# Laboratory results: PubChem BioAssay
# Unmarked numbers belong to inactive results. For some of these results: Potency and affinity values are given separately. The source made the active and inactive calls. Unless noted, no rule for the calls is given here.
# What was measured:
# [1] = antimalarial activity against Dd2 strain (AID 2302;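 active = growth inhibition above 50% at the single 2 µM test dose, taken to imply half-maximal potency below 2 µM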;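 also: 0% = DMSO untreated growth and 100% = chloroquine plus artemisinin killed control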); settings: P. falciparum Dd2 in RBCs, LDH growth readout, 72 h; at 2 µM; active compounds read high
# [2] = human hepatoma cell viability loss – ATP luminescence, cytotoxicity control for P. falciparum antimalarial project, primary screen (AID 2303;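 active = inhibition above 50%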;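 also: 0% = DMSO wells and 100% = digitonin-killed cells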); settings: HepG2 viability, 24-48 h, at 10 µM, active compounds read high
# [3] = biological target: L-lactate dehydrogenase (Plasmodium falciparum (isolate CDC / Honduras)) (UniProt Q27743); assay: PfLDH activity inhibition – cell lysate, 3D7 strain, counter-screen for P. falciparum growth inhibition project (AID 2304);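 also: 0% = vehicle and 100% = reference inhibitor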; settings: P. falciparum 3D7 crude extract, LDH APAD/NBT absorbance; at 2 µM; active compounds read high
# [4] = inhibition of 3D7 malaria parasite growth – strain 3D7 (AID 2306);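 also: 0% = DMSO wells and 100% = chloroquine plus artemisinin control wells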; settings: P. falciparum 3D7 erythrocytic growth, LDH absorbance, 72 h; at 2 µM; active compounds read high
# [5] = biological target: Plasmodium falciparum protein kinase 6 (PK6, PF3D7_1337100) (UniProt Q8IDW1); assay: PfPK6 kinase inhibitors, biochemical, TCAMS library (AID 1159586); settings: recombinant PfPK6, Kinase-Glo ATP depletion luminescence
# [6] = biological target: Protein kinase 7 (PK7), Plasmodium falciparum 3D7 (PF3D7_0213400) (UniProt Q7YTF7); assay: inhibition of Plasmodium PK7 catalytic activity – biochemical, TCAMS antimalarial set, Kinase-Glo luminescence (AID 1159587); settings: recombinant PfPK7, Kinase-Glo ATP depletion luminescence
# [7] = biological target: Calcium-dependent protein kinase 4 (Plasmodium falciparum (isolate 3D7)) (UniProt Q8IBS5); assay: PfCDPK4 kinase inhibitors, biochemical, TCAMS library (AID 1159588; cut-off not given, nearly all actives have IC50 up to about 0.91 µM); settings: recombinant PfCDPK4, Kinase-Glo ATP depletion luminescence
# Calcium-dependent protein kinase 4 (Plasmodium falciparum (isolate 3D7)), sequence (Q8IBS5 whole entry, looked up): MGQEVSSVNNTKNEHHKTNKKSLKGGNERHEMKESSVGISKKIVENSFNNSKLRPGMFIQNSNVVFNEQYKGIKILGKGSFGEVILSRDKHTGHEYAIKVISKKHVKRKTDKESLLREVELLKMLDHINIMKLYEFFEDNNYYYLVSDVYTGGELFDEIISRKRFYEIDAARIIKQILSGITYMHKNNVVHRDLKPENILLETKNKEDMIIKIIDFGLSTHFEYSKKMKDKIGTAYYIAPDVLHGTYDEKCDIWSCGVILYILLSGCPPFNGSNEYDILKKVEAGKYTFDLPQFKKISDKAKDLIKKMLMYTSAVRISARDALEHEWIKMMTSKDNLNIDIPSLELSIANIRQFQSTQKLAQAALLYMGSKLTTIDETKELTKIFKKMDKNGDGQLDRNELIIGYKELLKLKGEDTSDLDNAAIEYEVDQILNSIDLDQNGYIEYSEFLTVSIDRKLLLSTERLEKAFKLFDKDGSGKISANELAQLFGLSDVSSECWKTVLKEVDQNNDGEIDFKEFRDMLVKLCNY
# Protein kinase 7 (PK7), Plasmodium falciparum 3D7 (PF3D7_0213400), sequence (Q7YTF7 1-343): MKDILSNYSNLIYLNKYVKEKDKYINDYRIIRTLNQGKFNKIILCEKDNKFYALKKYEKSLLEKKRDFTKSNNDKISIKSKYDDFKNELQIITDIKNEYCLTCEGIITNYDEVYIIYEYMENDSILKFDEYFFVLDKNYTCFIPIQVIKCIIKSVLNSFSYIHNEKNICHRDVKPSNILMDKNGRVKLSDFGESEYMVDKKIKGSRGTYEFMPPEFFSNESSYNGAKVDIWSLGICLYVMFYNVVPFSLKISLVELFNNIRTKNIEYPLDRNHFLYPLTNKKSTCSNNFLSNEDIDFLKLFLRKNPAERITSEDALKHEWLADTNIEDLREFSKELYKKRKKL
# Plasmodium falciparum protein kinase 6 (PK6, PF3D7_1337100), sequence (Q8IDW1 1-305): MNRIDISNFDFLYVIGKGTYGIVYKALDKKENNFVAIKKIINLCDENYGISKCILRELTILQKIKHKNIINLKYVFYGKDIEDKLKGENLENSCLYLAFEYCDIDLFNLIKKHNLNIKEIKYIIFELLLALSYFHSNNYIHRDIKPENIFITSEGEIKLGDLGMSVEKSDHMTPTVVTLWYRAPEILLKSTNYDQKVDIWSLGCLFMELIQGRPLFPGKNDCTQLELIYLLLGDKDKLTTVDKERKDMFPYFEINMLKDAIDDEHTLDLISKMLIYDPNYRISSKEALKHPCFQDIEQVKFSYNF
# L-lactate dehydrogenase (Plasmodium falciparum (isolate CDC / Honduras)), sequence (Q27743 whole entry, looked up): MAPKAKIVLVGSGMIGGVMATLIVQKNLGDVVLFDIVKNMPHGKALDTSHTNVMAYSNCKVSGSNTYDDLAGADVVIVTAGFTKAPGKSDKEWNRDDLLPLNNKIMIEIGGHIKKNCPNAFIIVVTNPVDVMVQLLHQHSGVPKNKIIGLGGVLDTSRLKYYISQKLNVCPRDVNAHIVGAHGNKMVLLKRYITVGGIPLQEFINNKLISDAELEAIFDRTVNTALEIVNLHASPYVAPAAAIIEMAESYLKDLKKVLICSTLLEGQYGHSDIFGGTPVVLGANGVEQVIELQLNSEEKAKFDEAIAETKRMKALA
Compound,growth inhibition [1],inhibition [2],inhibition [3],growth inhibition [4],outcome [5],outcome [6],outcome [7]
CN(C)CCNCc1nc(-c2ccc3c(Nc4ccc(Oc5ccccc5)cc4)ccnc3c2)cs1,100% (active),8%,6%,101% (active),inactive,inactive,inactive
NCCCOc1cnc(-c2ccccc2)c2nc(-c3nonc3N)n(CCc3ccccc3)c12,86% (active),56% (active),-4%,93% (active),inactive,inactive,inactive
CN1CCN(c2ccc(Nc3ncc(Cl)c(Nc4cccnc4C(N)=O)n3)cc2)CC1,97% (active),99% (active),-1%,95% (active),inactive,inactive,inactive
CC(C)(C)CNCC(C)(C)c1nc(-c2ccc(Cl)c(O)c2)c(-c2ccncc2)[nH]1,98% (active),42%,5%,101% (active),inactive,inactive,inactive
c1ccc(Oc2ccc(Nc3ccnc(Nc4ccc5cn[nH]c5c4)n3)cc2)cc1,33%,6%,-7%,94% (active),inactive,inactive,inactive
CS(=O)(=O)Nc1cccc(-c2cnc3[nH]cc(-c4cccc(CN)c4)c3c2)c1,82% (active),25%,-2%,96% (active),inactive,inactive,inactive
COc1ccc(-c2cnc3ccc(NC4CCC(O)CC4)nn23)cn1 (stereo not drawn),73% (active),54% (active),4%,98% (active),inactive,inactive,inactive
CCNC(=O)Nc1ccc(-c2cnc(N)c(-c3nc4ccc(OC)cc4[nH]3)c2)cc1,43%,51% (active),1%,100% (active),inactive,inactive,inactive
Oc1cc(-c2nc(C3(CNCc4ccc(Cl)cc4)CCCCC3)[nH]c2-c2ccncc2)ccc1Cl,99% (active),35%,2%,100% (active),inactive,inactive,inactive
CCCN1CCN(CCNC(=O)c2cccc(Nc3nccc(Nc4ccc(Oc5ccccc5)cc4)n3)c2)CC1,96% (active),56% (active),-7%,99% (active),inactive,inactive,inactive
CC(C)(CNCc1ccc(OC(F)(F)F)cc1)c1nc(-c2ccc(Cl)c(O)c2)c(-c2ccncc2)[nH]1,99% (active),38%,-2%,102% (active),inactive,inactive,inactive
CC(C)(CNC(=O)C1CCN(CCOc2ccc(F)c(F)c2)CC1)c1nc(-c2ccc(Cl)c(O)c2)c(-c2ccncc2)[nH]1,19%,41%,-1%,101% (active),inactive,inactive,inactive
Cc1ccc(Nc2nc3cc(N(C)c4ccnc(Nc5cccc(CCS(C)(=O)=O)c5)n4)ccc3n2C)cc1,73% (active),78% (active),4%,99% (active),inactive,inactive,inactive
CN(C)CCNCc1cccc(-c2ccc3c(Nc4ccc(Oc5ccccn5)cc4)ccnc3c2)c1,100% (active),27%,2%,99% (active),inactive,inactive,inactive
O=C(NCCCN1CCCCC1)c1ccc(Nc2nccc(Nc3ccc(Oc4ccccc4)cc3)n2)cc1,61% (active),30%,-3%,100% (active),inactive,inactive,inactive
CC(C)(CNC(=O)C1CCN(Cc2ccc(Cl)cc2)CC1)c1nc(-c2ccc(Cl)c(O)c2)c(-c2ccncc2)[nH]1,83% (active),36%,-6%,100% (active),inactive,inactive,inactive
COCCNCc1ncsc1-c1ccc2c(Nc3cc(O)c(Cl)cc3F)ccnc2c1,92% (active),0%,-5%,101% (active),inactive,inactive,inactive
COc1ccc(Nc2ncc3c(-c4cccc(NC(=O)Cc5cccc(O)c5)c4)c[nH]c3n2)cc1OC,96% (active),44%,-6%,101% (active),inactive,inactive,inactive
NCc1ccc(Nc2nccc(Nc3ccc(-c4ccccc4)cc3)n2)cc1,98% (active),47%,-1%,101% (active),inactive,inactive,inactive
CS(=O)(=O)c1cccc(-c2cnc3[nH]cc(-c4cccc(CCN)c4)c3c2)c1,74% (active),-12%,-5%,99% (active),inactive,inactive,inactive
COc1ccc(C(=O)NCC(C)(C)c2nc(-c3ccc(Cl)c(O)c3)c(-c3ccncc3)[nH]2)cc1OCCN(C(C)C)C(C)C,96% (active),62% (active),4%,102% (active),inactive,inactive,inactive

Compound,growth inhibition [1],inhibition [2],inhibition [3],growth inhibition [4],outcome [5],outcome [6],outcome [7]
CN1CCN(Cc2ccc(-c3ccc4c(Nc5ccc(Cl)cc5F)ccnc4c3)o2)CC1,100% (active),47%,-3%,102% (active),inactive,inactive,inactive
CC(C)(CNC(=O)[C@@H]1CCCCN1)c1nc(-c2ccc(Cl)c(O)c2)c(-c2ccncc2)[nH]1,96% (active),-8%,-10%,97% (active),inactive,inactive,inactive
CN(C)CCN(C)Cc1ccc(-c2ccc3c(Nc4ccc(Cl)cc4F)ccnc3c2)o1,76% (active),20%,1%,100% (active),inactive,inactive,inactive
O=C(NCCN1CCCCC1)c1ccc(Nc2nccc(Nc3ccc(Oc4ccccc4)cc3)n2)cc1,91% (active),58% (active),-2%,101% (active),inactive,inactive,inactive
NCC1(c2nc(-c3ccc(Cl)c(O)c3)c(-c3ccncc3)[nH]2)CCCCC1,98% (active),48%,-2%,98% (active),inactive,inactive,inactive
CCn1c(-c2nonc2N)nc2c(-c3cccc(NC(=O)Nc4ccc(Cl)cc4)c3)ncc(OCCCN)c21,72% (active),26%,-1%,96% (active),inactive,inactive,inactive
COCCNCc1cccc(-c2ccc3c(Nc4ccc(Oc5cccnc5)cc4)ccnc3c2)c1,99% (active),58% (active),-5%,100% (active),inactive,inactive,inactive
CN(C)CCN(C)Cc1nc(-c2ccc3c(Nc4ccc(Oc5ccccc5)cc4)ccnc3c2)cs1,100% (active),27%,-3%,100% (active),inactive,inactive,inactive
CC(C)(CNCCOc1ccc(Cl)cc1)c1nc(-c2ccc(Cl)c(O)c2)c(-c2ccnc(N)n2)[nH]1,19%,45%,-6%,97% (active),inactive,inactive,inactive
O=C(NCCN1CCC(c2ccncc2)CC1)c1cccc(Nc2nccc(Nc3ccc(Oc4ccccc4)cc3)n2)c1,91% (active),60% (active),-3%,101% (active),inactive,inactive,inactive
CC(C)(CNCc1ccc(F)c(F)c1)c1nc(-c2ccc(Cl)c(O)c2)c(-c2ccncc2)[nH]1,89% (active),74% (active),2%,102% (active),inactive,inactive,inactive
CS(=O)(=O)CCNCc1cccc(-c2ccc3c(Nc4ccc(Oc5cccnc5)cc4)ccnc3c2)c1,99% (active),27%,4%,101% (active),inactive,inactive,inactive
CCn1c(-c2nonc2N)nc2c(-c3ccccc3)ncc(OCCCNCCCN3CCOCC3)c21,91% (active),28%,-7%,100% (active),inactive,inactive,–
CN(C)CCNCc1ccc(-c2ccc3c(Nc4ccc(Cl)cc4F)ccnc3c2)o1,100% (active),14%,-4%,99% (active),inactive,inactive,inactive
Oc1cc(Nc2ccnc3cc(I)ccc23)c(F)cc1Cl,77% (active),-3%,-3%,92% (active),inactive,inactive,inactive
Clc1ccc(-c2cnc3ccc(NCCc4cccnc4)nn23)cc1,32%,34%,-4%,97% (active),inactive,inactive,inactive
Cc1nc(-c2cccc(Nc3ccnc4cc(-c5nccs5)ccc34)c2)no1,90% (active),37%,-2%,99% (active),inactive,inactive,inactive
CCn1c(-c2nonc2N)nc2c(-c3cccc(NC(=O)Nc4ccc5c(c4)CCC5)c3)ncc(OCCCN)c21,94% (active),26%,-2%,99% (active),inactive,inactive,–
NS(=O)(=O)CCc1cccc(Nc2nccc(-c3c(-c4cccc(NC(=O)c5c(F)cccc5F)c4)nn4ccccc34)n2)c1,97% (active),84% (active),3%,98% (active),inactive,inactive,–
O=C(Nc1c(F)cccc1F)c1cccc(-c2nn3ccccc3c2-c2ccnc(Nc3cccc(-c4cnco4)c3)n2)c1,94% (active),96% (active),-6%,95% (active),inactive,inactive,–
